Results reported in the supplement of paper PMC7156485.
± gives the standard deviation of the averaged measurements.

Test system: HCC1569
Test: cell number relative to DMSO (% of DMSO); higher = more cells (less growth inhibition / toxicity)
Conditions: concentration: 10 µM; 24 h
Procedure, shortened: (§1)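 For HCC1569 and TDF cells, compounds at 10 µM were applied for 24 h at 37 °C in triplicate in 384-well plates. Cells were fixed in 3.7% formaldehyde, stained for H1.0 and with DAPI, and imaged at ×10 over six fields per well. The endpoint, H1.0 nuclear intensity or cell number, is shown as percent of the plate control using the median of replicates. Positional effects were smoothed for HCC1569 only.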
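Also: TDF denotes transformed human dermal fibroblasts of mesenchymal origin.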

Question: Which cell number does the source give for `Cl.O=C1CC2OCC=C3CN4CCC56c7ccccc7N1C5C2C3CC46` (stereo not given) here?
Answer: 103 ± 5.8

Question: With `CCOP(=O)(OCC)C(C)NC(=O)N(CCCl)N=O` (stereo not given) as the compound, how does the cell number read?
Answer: 100

Question: How did the cell number turn out when `C=CCN1CCC23c4c5ccc(O)c4OC2C(=O)CCC3(O)C1C5.Cl` (stereo not given) [Naloxone hydrochloride] was run?
Answer: 104

Question: `O=S1(=O)N(CCN2CC=C(c3c[nH]c4cc(F)ccc34)CC2)c2cccc3c2N1CCC3` was tested. Which cell number did it give?
Answer: 101

Question: How did the cell number turn out when `CC(=O)c1c(O)c(C)c(O)c(Cc2c(O)c3c(c(C(=O)C=Cc4ccccc4)c2O)OC(C)(C)C=C3)c1O` [Rottlerin] was run?
Answer: 82.5 ± 13

Question: Which cell number does the source give for `CC(O)C(C)OC(=O)C1CC2c3cccc4c3c(cn4C(C)C)CC2N(C)C1.O=C(O)C=CC(=O)O` (stereo not given) [LY-53,857 maleate] here?
Answer: 107

Question: With `CC(C)(C)NCC(O)c1cc(Cl)c(N)c(Cl)c1` (stereo not given) [Clenbuterol] as the compound, how does the cell number read?
Answer: 99.5

Question: `O=C(O)C1C2CCC(O2)C1C(=O)O` (stereo not given) [Endothall] was tested. Which cell number did it give?
Answer: 97.6

Question: For `CC1CC2CCC(O2)C(C)C(=O)OC(C)CC2CCC(O2)C(C)C(=O)OC(C)CC2CCC(O2)C(C)C(=O)OC(C)CC2CCC(O2)C(C)C(=O)O1` (stereo not given) [Nonactin], which cell number is on record?
Answer: 60.4

Question: Which cell number does the source give for `Cl.Cl.Clc1cccc(N2CCNCC2)c1` [1-(3-Chlorophenyl)piperazine dihydrochloride] here?
Answer: 83.5

Question: Which cell number does the source give for `COCC1OC(=O)c2coc3c2C1(C)C1=C(C3=O)C2CCC(=O)C2(C)CC1OC(C)=O` (stereo not given) [Wortmannin from Penicillium funiculosum] here?
Answer: 41.7

Question: With `NC1(C(=O)O)CCC(C(=O)O)C1` (mixture of isomers) as the compound, how does the cell number read?
Answer: 104

Question: For `O=[N+]([O-])C=Cc1ccc2c(c1)OCO2` [Syk Inhibitor III], which cell number is on record?
Answer: 37.1

Question: `Cl.c1ccc2c(N3CCNCC3)cccc2c1` [1-(1-Naphthyl)piperazine hydrochloride] was tested. Which cell number did it give?
Answer: 99.6

Question: `CC1OC(OC2CC(O)C3(CO)C4C(O)CC5(C)C(C6=CC(=O)OC6)CCC5(O)C4CCC3(O)C2)C(O)C(O)C1O` (stereo not given) [Ouabain] was tested. Which cell number did it give?
Answer: 46.2

Question: With `COc1cc2c(cc1OC)[C@H]1CC(=O)[C@H](CC(C)C)CN1CC2` as the compound, how does the cell number read?
Answer: 106

Question: With `Cl.FC(F)(F)c1cccc(C2=CCN(CCc3ccc4ccccc4c3)CC2)c1` as the compound, how does the cell number read?
Answer: 109

Question: How did the cell number turn out when `Cl.Cl.Cn1cnc(CCN)c1` [1-Methylhistamine dihydrochloride] was run?
Answer: 98.1

Question: For `NC(Cn1oc(=O)[nH]c1=O)C(=O)O` (single isomer, unassigned; (+)) [(+)-Quisqualic acid], which cell number is on record?
Answer: 101

Question: Which cell number does the source give for `COc1ccc2[nH]c3c(c2c1)CCNC3` [6-Methoxy-1,2,3,4-tetrahydro-9H-pyrido[3,4b] indole] here?
Answer: 106

Question: How did the cell number turn out when `O=c1c2ccccc2[se]n1-c1ccccc1` [Ebselen] was run?
Answer: 102.1 ± 0.14

Question: How did the cell number turn out when `CC(C)C1CNC(C(=O)O)C1CC(=O)O` (stereo not given) [Dihydrokainic acid] was run?
Answer: 102

Question: Which cell number does the source give for `CN1CCC(c2c[nH]c3ccc(O)cc23)CC1.O=C(O)C=CC(=O)O` here?
Answer: 101

Question: With `NC(=O)COc1c(F)cc(SCCNS(=O)(=O)c2ccccc2)cc1F` as the compound, how does the cell number read?
Answer: 106

Question: For `CC1CC=CC2C3OC3(C)C(C)C3C(Cc4ccccc4)NC(=O)C23OC(=O)OC=CC(C)(O)C1=O` (stereo not given) [Cytochalasin E], which cell number is on record?
Answer: 63.3

Question: How did the cell number turn out when `C=C(C)C1Cc2c(ccc3c2OC2COc4cc(OC)c(OC)cc4C2C3=O)O1` (stereo not given) [Rotenone] was run?
Answer: 59.7 ± 1.6

Test system: TDF
Test: as above
Conditions: concentration: 10 µM; 24 h
Procedure, shortened: as §1

Question: How did the cell number turn out when `Cl.NNC(N)=O` [Semicarbazide hydrochloride] was run?
Answer: 111

Question: With `Cc1ccc2c(c1)C1(CCN(CCc3nc(-c4ccccc4)oc3C)CC1)OC(=O)N2` as the compound, how does the cell number read?
Answer: 91.1

Question: `CN1CC(C(=O)NC2(C)OC3(O)C4CCCN4C(=O)C(Cc4ccccc4)N3C2=O)CC2c3cccc4[nH]cc(c34)CC21.CS(=O)(=O)O` (stereo not given) [Dihydroergotamine methanesulfonate] was tested. Which cell number did it give?
Answer: 108

Question: With `CCC1(c2ccc(N)cc2)CCC(=O)NC1=O` (racemic) [DL-Aminoglutethimide] as the compound, how does the cell number read?
Answer: 102

Question: For `Cn1ncnc1COc1nn2c(-c3c(F)cccc3F)nnc2cc1C1CCC1`, which cell number is on record?
Answer: 100

Question: How did the cell number turn out when `CC1=NN=C(c2ccc(N)cc2)c2cc3c(cc2C1)OCO3.Cl` was run?
Answer: 95.2

Question: With `Cl.Oc1ccc2c3c1OC1C(O)CCC4(O)C(C2)N(CC2CCC2)CCC314` (stereo not given) [Nalbuphine hydrochloride] as the compound, how does the cell number read?
Answer: 104

Question: How did the cell number turn out when `CC(N)Cc1c[nH]c2ccc(O)cc12.O=C(O)C=CC(=O)O` (stereo not drawn) [alpha-Methyl-5-hydroxytryptamine maleate] was run?
Answer: 104

Question: Which cell number does the source give for `CC(C(O)CCC(C)(C)O)C1CCC2(O)C3=CC(=O)C4CC(O)C(O)CC4(C)C3CCC12C` (stereo not given) [Ecdysone] here?
Answer: 112

Question: How did the cell number turn out when `O.O=P1(N(CCCl)CCCl)NCCCO1` (stereo not given) [Cyclophosphamide monohydrate] was run?
Answer: 61.2

Question: `CC12Cc3cn[nH]c3CC1CCC1C2CCC2(C)C1CCC2(C)O` (stereo not given) [Stanozolol] was tested. Which cell number did it give?
Answer: 99.5

Question: `Fc1cc(F)c2c(c1)C1C=CCC1C(c1cccnc1)N2` (stereo not given) was tested. Which cell number did it give?
Answer: 52.7

Question: With `CCN1CC2(C)CCC(O)C34C5CC6C(OC)CC(O)(C(CC23)C14)C5C6O` (stereo not given) [Karakoline] as the compound, how does the cell number read?
Answer: 99.5 ± 1.5

Question: With `Cl.O=C1CC2OCC=C3CN4CCC56c7ccccc7N1C5C2C3CC46` (stereo not given) as the compound, how does the cell number read?
Answer: 102 ± 1.1

Question: For `CCOP(=O)(OCC)C(C)NC(=O)N(CCCl)N=O` (stereo not given), which cell number is on record?
Answer: 80.1

Question: How did the cell number turn out when `C=CCN1CCC23c4c5ccc(O)c4OC2C(=O)CCC3(O)C1C5.Cl` (stereo not given) [Naloxone hydrochloride] was run?
Answer: 98.9

Question: For `O=S1(=O)N(CCN2CC=C(c3c[nH]c4cc(F)ccc34)CC2)c2cccc3c2N1CCC3`, which cell number is on record?
Answer: 107

Question: `CC(=O)c1c(O)c(C)c(O)c(Cc2c(O)c3c(c(C(=O)C=Cc4ccccc4)c2O)OC(C)(C)C=C3)c1O` [Rottlerin] was tested. Which cell number did it give?
Answer: 77.9 ± 6.9

Question: With `CC(O)C(C)OC(=O)C1CC2c3cccc4c3c(cn4C(C)C)CC2N(C)C1.O=C(O)C=CC(=O)O` (stereo not given) [LY-53,857 maleate] as the compound, how does the cell number read?
Answer: 107

Question: With `CC(C)(C)NCC(O)c1cc(Cl)c(N)c(Cl)c1` (stereo not given) [Clenbuterol] as the compound, how does the cell number read?
Answer: 103

Question: With `O=C(O)C1C2CCC(O2)C1C(=O)O` (stereo not given) [Endothall] as the compound, how does the cell number read?
Answer: 97.8

Question: How did the cell number turn out when `CC1CC2CCC(O2)C(C)C(=O)OC(C)CC2CCC(O2)C(C)C(=O)OC(C)CC2CCC(O2)C(C)C(=O)OC(C)CC2CCC(O2)C(C)C(=O)O1` (stereo not given) [Nonactin] was run?
Answer: 50.1

Question: With `Cl.Cl.Clc1cccc(N2CCNCC2)c1` [1-(3-Chlorophenyl)piperazine dihydrochloride] as the compound, how does the cell number read?
Answer: 87.5

Question: With `COCC1OC(=O)c2coc3c2C1(C)C1=C(C3=O)C2CCC(=O)C2(C)CC1OC(C)=O` (stereo not given) [Wortmannin from Penicillium funiculosum] as the compound, how does the cell number read?
Answer: 100

Question: How did the cell number turn out when `NC1(C(=O)O)CCC(C(=O)O)C1` (mixture of isomers) was run?
Answer: 106

Question: How did the cell number turn out when `O=[N+]([O-])C=Cc1ccc2c(c1)OCO2` [Syk Inhibitor III] was run?
Answer: 33.2

Question: `Cl.c1ccc2c(N3CCNCC3)cccc2c1` [1-(1-Naphthyl)piperazine hydrochloride] was tested. Which cell number did it give?
Answer: 94.3

Question: How did the cell number turn out when `CC1OC(OC2CC(O)C3(CO)C4C(O)CC5(C)C(C6=CC(=O)OC6)CCC5(O)C4CCC3(O)C2)C(O)C(O)C1O` (stereo not given) [Ouabain] was run?
Answer: 36.4

Question: `COc1cc2c(cc1OC)[C@H]1CC(=O)[C@H](CC(C)C)CN1CC2` was tested. Which cell number did it give?
Answer: 102

Question: How did the cell number turn out when `Cl.FC(F)(F)c1cccc(C2=CCN(CCc3ccc4ccccc4c3)CC2)c1` was run?
Answer: 96.7

Question: With `Cl.Cl.Cn1cnc(CCN)c1` [1-Methylhistamine dihydrochloride] as the compound, how does the cell number read?
Answer: 110

Question: `NC(Cn1oc(=O)[nH]c1=O)C(=O)O` (single isomer, unassigned; (+)) [(+)-Quisqualic acid] was tested. Which cell number did it give?
Answer: 94.1

Question: `COc1ccc2[nH]c3c(c2c1)CCNC3` [6-Methoxy-1,2,3,4-tetrahydro-9H-pyrido[3,4b] indole] was tested. Which cell number did it give?
Answer: 100

Question: How did the cell number turn out when `O=c1c2ccccc2[se]n1-c1ccccc1` [Ebselen] was run?
Answer: 97.7 ± 1.2

Question: With `CC(C)C1CNC(C(=O)O)C1CC(=O)O` (stereo not given) [Dihydrokainic acid] as the compound, how does the cell number read?
Answer: 116

Question: `CN1CCC(c2c[nH]c3ccc(O)cc23)CC1.O=C(O)C=CC(=O)O` was tested. Which cell number did it give?
Answer: 101

Question: With `NC(=O)COc1c(F)cc(SCCNS(=O)(=O)c2ccccc2)cc1F` as the compound, how does the cell number read?
Answer: 102

Question: With `CC1CC=CC2C3OC3(C)C(C)C3C(Cc4ccccc4)NC(=O)C23OC(=O)OC=CC(C)(O)C1=O` (stereo not given) [Cytochalasin E] as the compound, how does the cell number read?
Answer: 32.4

Question: With `C=C(C)C1Cc2c(ccc3c2OC2COc4cc(OC)c(OC)cc4C2C3=O)O1` (stereo not given) [Rotenone] as the compound, how does the cell number read?
Answer: 16.2 ± 0.54
